# In the supplement of paper PMC12645437, “Orthogonal IMiD-Degron Pairs Induce Selective Protein Degradation in Cells” (ACS Chemical Biology, 2025):
# Whole data set: some 8,300 sequences, median “log2 fold change of degron read counts, EGFP-low vs EGFP+ sorted cells (limma voom), compound-induced degradation” near -1.1, cut for the highest 2% near 3.2. The list comes from a sample in which the highest values are over-represented; it also holds similar and randomly drawn sequences.
# T1: CRBN, Q96SW2
# T1 chain: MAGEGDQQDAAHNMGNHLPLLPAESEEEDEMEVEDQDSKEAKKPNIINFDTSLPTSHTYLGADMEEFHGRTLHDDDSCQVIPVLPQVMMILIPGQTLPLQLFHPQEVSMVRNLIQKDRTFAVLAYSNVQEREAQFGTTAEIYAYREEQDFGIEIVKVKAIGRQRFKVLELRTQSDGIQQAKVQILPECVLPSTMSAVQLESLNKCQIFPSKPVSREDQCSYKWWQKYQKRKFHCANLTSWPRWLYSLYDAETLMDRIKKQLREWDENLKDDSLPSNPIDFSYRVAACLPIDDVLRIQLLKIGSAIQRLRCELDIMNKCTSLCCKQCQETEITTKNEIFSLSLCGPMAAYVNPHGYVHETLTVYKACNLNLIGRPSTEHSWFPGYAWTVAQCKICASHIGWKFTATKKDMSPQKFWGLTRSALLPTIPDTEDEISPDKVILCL
# Molecular target: T1, CRBN, Q96SW2
# Experiment: log2 fold change of degron read counts, EGFP-low vs EGFP+ sorted cells (limma voom), compound-induced degradation; higher = more compound-induced degradation of the degron-EGFP fusion; degrons are variants of IKZF1/3 zinc finger 2; compound dose not given here
# Conditions: Jurkat, 18 h
# [1] = compound: compound 19 (5-tert-butyl-thalidomide)
# [2] = compound: compound 22 (5-morpholino-thalidomide)
# [3] = compound: compound 33 (diphenyl IMiD analogue)
# 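Also: pooled lentiviral library of zinc finger degron-EGFP fusions in mCherry-positive Jurkat cells, FACS-sorted after compound exposure, with degron abundance counted by next-generation sequencing.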
Sequence,log2 fold change of degron read counts [1],log2 fold change of degron read counts [2],log2 fold change of degron read counts [3],log2 fold change of degron read counts (compound: thalidomide)
"FGCDVCGALFTQKGNLLRHIKL [46F_47G_49D_50V_52G_53A_54L_55F_67L_, Q9UKT9]",-0.285,-1.26,0.277,-1.67
"FLCNQCGRHFTQKGNLLRHIKL [46F_47L_49N_50Q_52G_53R_54H_55F_67L_, Q9UKT9]",-2.4,-2.59,-2.64,-2
"FSCNVCGAYFTQKGNLLRHIKL [46F_47S_49N_50V_52G_53A_54Y_55F_67L_, Q9UKT9]",-0.837,-0.921,0.627,-0.674
"FACNQCGRGFTQKGNLLRHIKL [46F_47A_49N_50Q_52G_53R_54G_55F_67L_, Q9UKT9]",-2.53,-2.62,-2.49,-2.4
"FECNQCGATFTQKGNLLRHIKL [46F_47E_49N_50Q_52G_53A_54T_55F_67L_, Q9UKT9]",-2.51,-3.02,-2.92,-1.69
"FICDQCGARFTQKGNLLRHIKL [46F_47I_49D_50Q_52G_53A_54R_55F_67L_, Q9UKT9]",-2.79,-0.912,-0.818,-1.23
"FSCPICGAWFTQKGNLLRHIKL [46F_47S_49P_50I_52G_53A_54W_55F_67L_, Q9UKT9]",0.603,-0.272,0.788,-0.152
"FVCNQCGADFTQKGNLLRHIKL [46F_47V_49N_50Q_52G_53A_54D_55F_67L_, Q9UKT9]",-3.46,-3.35,-3.82,-2.79
"FRCEICGRRFTQKGNLLRHIKL [46F_47R_49E_50I_52G_53R_54R_55F_67L_, Q9UKT9]",-2.67,-2.2,-1.21,-0.634
"FSCDQCGAEFTQKGNLLRHIKL [46F_47S_49D_50Q_52G_53A_54E_55F_67L_, Q9UKT9]",-2.57,-3.41,-1.87,-2.94
"FCCPICGRCFTQKGNLLRHIKL [46F_47C_49P_50I_52G_53R_54C_55F_67L_, Q9UKT9]",-0.609,-0.825,0.868,0.188
"FVCEICGRPFTQKGNLLRHIKL [46F_47V_49E_50I_52G_53R_54P_55F_67L_, Q9UKT9]",-1.68,-0.932,-1.28,-0.0354
"LCCPICGFKCTQKGNLLRHIKL [46L_47C_49P_50I_52G_53F_54K_55C_67L_, Q9UKT9]",1.84,1.91,0.929,2.55
"FFCEICGAKFTQKGNLLRHIKL [46F_47F_49E_50I_52G_53A_54K_55F_67L_, Q9UKT9]",3.78,3.65,1.37,1.7
"FDCEICGAKFTQKGNLLRHIKL [46F_47D_49E_50I_52G_53A_54K_55F_67L_, Q9UKT9]",2.14,0.278,-2.01,1.01
"FQCEICGAKFTQKGNLLRHIKL [46F_47Q_49E_50I_52G_53A_54K_55F_67L_, Q9UKT9]",0.93,2.95,0.278,3.46
"FCCEICGAKFTQKGNLLRHIKL [46F_47C_49E_50I_52G_53A_54K_55F_67L_, Q9UKT9]",3.35,2.52,0.0496,2.53
"FHCEICGAKFTQKGNLLRHIKL [46F_47H_49E_50I_52G_53A_54K_55F_67L_, Q9UKT9]",2.99,2.33,-0.357,0.544
"FECEICGAKFTQKGNLLRHIKL [46F_47E_49E_50I_52G_53A_54K_55F_67L_, Q9UKT9]",0.521,-1.41,-0.834,2.62
"FKCEICGAKFTQKGNLLRHIKL [46F_47K_49E_50I_52G_53A_54K_55F_67L_, Q9UKT9]",-1.09,-3.1,-3.06,-1.37
"FSCEICGAKFTQKGNLLRHIKL [46F_47S_49E_50I_52G_53A_54K_55F_67L_, Q9UKT9]",3.23,1.96,-0.76,1.76
"FNCEICGAKFTQKGNLLRHIKL [46F_47N_49E_50I_52G_53A_54K_55F_67L_, Q9UKT9]",2.53,0.377,-1.68,0.453
"FYCEICGAKFTQKGNLLRHIKL [46F_47Y_49E_50I_52G_53A_54K_55F_67L_, Q9UKT9]",3.9,3.84,1.98,1.59
"FLCEICGAKFTQKGNLLRHIKL [46F_47L_49E_50I_52G_53A_54K_55F_67L_, Q9UKT9]",0.834,-0.868,-0.0729,2.07
